{"source": "PubChem BioAssay (NCATS)", "note": "Results filed as inconclusive are left out. Activity calls are given as the source filed them. Calls come from the whole dose curve; as a rule, active = well fitted inhibition curve with a large enough effect; inconclusive = small, poorly fitted or top-dose-only effect; inactive = flat fitted curve, though single readings scatter. Potency is the fitted concentration of half-maximal effect.", "data": [{"test_system": "CP217", "experiment": "qHTS profiling for inhibitors of Plasmodium falciparum proliferation (AID 504749); note: nearly all actives have a fitted effect of over 60% in size;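 for activity, negative = inhibition: 0% = DMSO vehicle and full inhibition = artemisinin control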", "conditions": "P. falciparum in erythrocytes, SYBR Green DNA, 72 h; series mostly up to 28.7 µM; activity, negative = inhibition: at the top concentration", "in_short": "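Three-day growth assay of blood-stage parasites in erythrocytes (0.3% parasitemia, 2.5% hematocrit) at 37 C, 5% CO2, quantified by SYBR Green DNA staining after overnight detergent lysis.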", "values": [{"smiles": "N=C(N)c1ccc(OCCCCCOc2ccc(C(=N)N)cc2)cc1", "Potency": "2.24 µM (active)"}, {"smiles": "OC(Cn1cncn1)(Cn1cncn1)c1ccc(F)cc1F", "activity, negative = inhibition": "9.34% (inactive)"}, {"smiles": "CCOC(=O)c1ccc(OC(=O)CCCCCN=C(N)N)cc1", "activity, negative = inhibition": "-11% [at 12.8 µM] (inactive)"}, {"smiles": "CN(CCOc1ccc(CC2SC(=O)NC2=O)cc1)c1ccccn1", "note": "(stereo not drawn)", "activity, negative = inhibition": "5.48% (inactive)"}, {"smiles": "CC(C)(C#N)c1cc(Cn2cncn2)cc(C(C)(C)C#N)c1", "activity, negative = inhibition": "0.74% (inactive)"}, {"smiles": "NC(=O)c1cccnc1", "activity, negative = inhibition": "10.2% (inactive)"}, {"smiles": "COc1nc(N)nc2c1ncn2[C@@H]1O[C@H](CO)[C@@H](O)[C@@H]1O", "activity, negative = inhibition": "-8.42% (inactive)"}, {"smiles": "S=P(N1CC1)(N1CC1)N1CC1", "activity, negative = inhibition": "0.769% (inactive)"}, {"smiles": "CN1CCN(c2c(F)cc3c(=O)c(C(=O)O)cn(CCF)c3c2F)CC1", "activity, negative = inhibition": "-7.76% (inactive)"}, {"smiles": "COc1ccc(-c2ccc3cc(C(=O)O)ccc3c2)cc1C12CC3CC(CC(C3)C1)C2", "activity, negative = inhibition": "0.653% (inactive)"}, {"smiles": "Cc1nnc(NS(=O)(=O)c2ccc(N)cc2)s1", "activity, negative = inhibition": "2.73% (inactive)"}, {"smiles": "Cc1ccnc2c1NC(=O)c1cccnc1N2C1CC1", "activity, negative = inhibition": "8.71% (inactive)"}, {"smiles": "Nc1[nH]c(=O)ncc1F", "activity, negative = inhibition": "-5.29% [at 12.8 µM] (inactive)"}, {"smiles": "NC(N)=NC(N)=NCCc1ccccc1", "Potency": "inactive"}, {"smiles": "Nc1nc(N)nc(-c2cc(Cl)ccc2Cl)n1", "activity, negative = inhibition": "-3.69% (inactive)"}, {"smiles": "Cc1cccc(Nc2ccncc2S(=O)(=O)NC(=O)NC(C)C)c1", "activity, negative = inhibition": "-6.56% [at 12.8 µM] (inactive)"}, {"smiles": "O=P(O)(O)C(O)(Cc1cccnc1)P(=O)(O)O", "activity, negative = inhibition": "5.12% (inactive)"}, {"smiles": "CCOCC(O)COc1ccc(NC(=O)CC[S+](C)C)cc1", "note": "(stereo not drawn)", "activity, negative = inhibition": "4.42% (inactive)"}, {"smiles": "Cc1cccc(N(C)C(=S)Oc2ccc3ccccc3c2)c1", "activity, negative = inhibition": "-10.3% [at 12.8 µM] (inactive)"}, {"smiles": "CN(C)CCc1c[nH]c2ccc(CS(=O)(=O)N3CCCC3)cc12", "activity, negative = inhibition": "-9.09% (inactive)"}, {"smiles": "N[C@@H](C(=O)N[C@@H]1C(=O)N2C(C(=O)O)=C(Cl)CS[C@H]12)c1ccccc1", "activity, negative = inhibition": "6.51% (inactive)"}, {"smiles": "COC(=O)Nc1nc2ccc(Sc3ccccc3)cc2[nH]1", "activity, negative = inhibition": "-1.38% [at 12.8 µM] (inactive)"}, {"smiles": "Cc1noc(NS(=O)(=O)c2ccc(N)cc2)c1C", "activity, negative = inhibition": "-4.82% (inactive)"}, {"smiles": "CC(C)NCC(O)c1ccc(NS(C)(=O)=O)cc1", "note": "(stereo not drawn)", "Potency": "inactive"}, {"smiles": "Nc1ccc(S(=O)(=O)Nc2ccccn2)cc1", "activity, negative = inhibition": "-14.3% [at 12.8 µM] (inactive)"}, {"smiles": "C[C@]12C=CC(=O)C=C1CC[C@@H]1[C@@H]2C(=O)C[C@@]2(C)[C@H]1CC[C@]2(O)C(=O)CO", "activity, negative = inhibition": "-0.435% (inactive)"}, {"smiles": "CC(=O)Oc1ccccc1C(=O)Nc1ncc([N+](=O)[O-])s1", "activity, negative = inhibition": "-8.56% (inactive)"}, {"smiles": "NCCCC(O)(P(=O)(O)O)P(=O)(O)O", "activity, negative = inhibition": "5.15% (inactive)"}]}]}
